Where “and” joins values, the source holds several entries; their conditions need not be identical. Equal values may be shown once. Inconclusive results are not listed. Entries that show only a call come without a potency. Where a structure was tested more than once in an assay, its records may differ in their call. Calls of active or inactive are those of the source. Calls come from the whole dose curve; as a rule, active = well fitted curve in the direction sought with a large enough effect in the repeat runs; inconclusive = weak or mixed curves; inactive = no such curve, though single readings can be large; an effect the other way counts as inactive or inconclusive.
Columns and labels:
[1] = biological target: Cytochrome P450 2C19 (Homo sapiens) (UniProt P33261); assay: Cytochrome P450 Family 2 Subfamily C Member 19 (CYP2C19) small molecule antagonists: luciferase reporter qHTS assay (AID 1671197); note: nearly all actives have a fitted effect of over 65% in size
Sequence of Cytochrome P450 2C19 (Homo sapiens) (P33261 whole entry, looked up): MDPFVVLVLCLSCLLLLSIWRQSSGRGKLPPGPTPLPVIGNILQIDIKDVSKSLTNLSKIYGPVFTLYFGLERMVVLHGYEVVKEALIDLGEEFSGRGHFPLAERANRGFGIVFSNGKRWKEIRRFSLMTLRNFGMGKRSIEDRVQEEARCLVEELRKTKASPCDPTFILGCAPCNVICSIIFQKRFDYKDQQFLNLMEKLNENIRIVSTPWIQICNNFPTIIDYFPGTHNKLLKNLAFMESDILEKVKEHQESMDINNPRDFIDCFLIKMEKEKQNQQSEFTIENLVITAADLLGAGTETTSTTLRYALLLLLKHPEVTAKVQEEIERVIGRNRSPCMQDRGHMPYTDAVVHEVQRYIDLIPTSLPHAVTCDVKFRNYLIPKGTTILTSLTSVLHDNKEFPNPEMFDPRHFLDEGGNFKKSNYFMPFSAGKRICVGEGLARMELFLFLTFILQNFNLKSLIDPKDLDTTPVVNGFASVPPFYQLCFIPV
Outline: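 Quantitative high-throughput screen of the Tox21 library using CYP2C19 with proluciferin substrate. Reaction: NADPH regeneration, 37C, 1 h, after 10 min compound preincubation at room temperature. Readout: luminescence.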

[2] = biological target: Cytochrome P450 2C9 (Homo sapiens) (UniProt P11712); assay: Cytochrome P450 Family 2 Subfamily C Member 9 (CYP2C9) small molecule antagonists: luciferase reporter qHTS assay (AID 1671198); note: nearly all actives have a fitted effect of over 50% in size
Sequence of Cytochrome P450 2C9 (Homo sapiens) (P11712 whole entry, looked up): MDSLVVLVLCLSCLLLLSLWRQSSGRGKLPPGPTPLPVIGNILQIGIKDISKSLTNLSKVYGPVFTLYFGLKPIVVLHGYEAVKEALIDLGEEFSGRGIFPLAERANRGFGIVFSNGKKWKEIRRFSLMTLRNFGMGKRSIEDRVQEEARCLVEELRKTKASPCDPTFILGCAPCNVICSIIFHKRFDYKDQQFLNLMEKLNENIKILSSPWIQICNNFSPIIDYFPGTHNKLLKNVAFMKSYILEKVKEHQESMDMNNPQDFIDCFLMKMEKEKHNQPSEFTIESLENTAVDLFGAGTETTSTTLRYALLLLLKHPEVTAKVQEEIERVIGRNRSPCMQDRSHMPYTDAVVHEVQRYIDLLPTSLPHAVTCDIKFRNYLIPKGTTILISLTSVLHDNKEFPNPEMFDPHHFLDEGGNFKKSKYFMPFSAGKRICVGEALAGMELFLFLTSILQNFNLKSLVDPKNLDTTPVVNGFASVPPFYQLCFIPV
Outline: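 P450-Glo proluciferin substrate with CYP2C9 enzyme; 10 min RT preincubation, then NADPH regeneration 1 h at 37C; luciferin detection reagent 20 min RT, luminescence in relative luminescence units.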

[3] = biological target: Cytochrome P450 1A2 (Homo sapiens) (UniProt P05177); assay: Cytochrome P450 Family 1 Subfamily A Member 2 (CYP1A2) small molecule antagonists: luciferase reporter qHTS assay (AID 1671199); note: nearly all actives have a fitted effect of over 50% in size
Sequence of Cytochrome P450 1A2 (Homo sapiens) (P05177 whole entry, looked up): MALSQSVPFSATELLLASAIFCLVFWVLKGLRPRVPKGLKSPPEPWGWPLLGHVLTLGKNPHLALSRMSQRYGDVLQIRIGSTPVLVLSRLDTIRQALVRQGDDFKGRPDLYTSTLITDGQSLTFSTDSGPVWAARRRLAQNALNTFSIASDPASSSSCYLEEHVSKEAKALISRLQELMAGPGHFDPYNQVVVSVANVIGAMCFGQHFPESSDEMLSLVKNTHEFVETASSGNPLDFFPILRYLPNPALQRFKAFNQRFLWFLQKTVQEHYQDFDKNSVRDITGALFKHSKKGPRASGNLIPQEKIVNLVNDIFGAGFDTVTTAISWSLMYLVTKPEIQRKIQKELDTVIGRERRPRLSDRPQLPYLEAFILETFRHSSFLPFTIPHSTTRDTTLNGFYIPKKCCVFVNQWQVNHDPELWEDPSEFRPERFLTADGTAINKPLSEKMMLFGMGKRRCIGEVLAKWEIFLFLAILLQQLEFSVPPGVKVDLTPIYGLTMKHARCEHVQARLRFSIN
Outline: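 Signal from luciferin formed by CYP1A2 from a proluciferin substrate is read as luminescence, expressed in relative luminescence units. Compounds sit with enzyme 10 min, NADPH-driven reaction runs 1 h, all at room temperature.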

[4] = biological target: Voltage-gated inwardly rectifying potassium channel KCNH2 (Homo sapiens) (UniProt Q12809); assay: Human Ether-a-go-go-Related Gene (hERG) channel small molecule antagonists: fluorescence cell-based qHTS assay (AID 1671200); note: nearly all actives have a fitted effect of over 50% in size
Sequence of Voltage-gated inwardly rectifying potassium channel KCNH2 (Homo sapiens) (Q12809 whole entry, looked up): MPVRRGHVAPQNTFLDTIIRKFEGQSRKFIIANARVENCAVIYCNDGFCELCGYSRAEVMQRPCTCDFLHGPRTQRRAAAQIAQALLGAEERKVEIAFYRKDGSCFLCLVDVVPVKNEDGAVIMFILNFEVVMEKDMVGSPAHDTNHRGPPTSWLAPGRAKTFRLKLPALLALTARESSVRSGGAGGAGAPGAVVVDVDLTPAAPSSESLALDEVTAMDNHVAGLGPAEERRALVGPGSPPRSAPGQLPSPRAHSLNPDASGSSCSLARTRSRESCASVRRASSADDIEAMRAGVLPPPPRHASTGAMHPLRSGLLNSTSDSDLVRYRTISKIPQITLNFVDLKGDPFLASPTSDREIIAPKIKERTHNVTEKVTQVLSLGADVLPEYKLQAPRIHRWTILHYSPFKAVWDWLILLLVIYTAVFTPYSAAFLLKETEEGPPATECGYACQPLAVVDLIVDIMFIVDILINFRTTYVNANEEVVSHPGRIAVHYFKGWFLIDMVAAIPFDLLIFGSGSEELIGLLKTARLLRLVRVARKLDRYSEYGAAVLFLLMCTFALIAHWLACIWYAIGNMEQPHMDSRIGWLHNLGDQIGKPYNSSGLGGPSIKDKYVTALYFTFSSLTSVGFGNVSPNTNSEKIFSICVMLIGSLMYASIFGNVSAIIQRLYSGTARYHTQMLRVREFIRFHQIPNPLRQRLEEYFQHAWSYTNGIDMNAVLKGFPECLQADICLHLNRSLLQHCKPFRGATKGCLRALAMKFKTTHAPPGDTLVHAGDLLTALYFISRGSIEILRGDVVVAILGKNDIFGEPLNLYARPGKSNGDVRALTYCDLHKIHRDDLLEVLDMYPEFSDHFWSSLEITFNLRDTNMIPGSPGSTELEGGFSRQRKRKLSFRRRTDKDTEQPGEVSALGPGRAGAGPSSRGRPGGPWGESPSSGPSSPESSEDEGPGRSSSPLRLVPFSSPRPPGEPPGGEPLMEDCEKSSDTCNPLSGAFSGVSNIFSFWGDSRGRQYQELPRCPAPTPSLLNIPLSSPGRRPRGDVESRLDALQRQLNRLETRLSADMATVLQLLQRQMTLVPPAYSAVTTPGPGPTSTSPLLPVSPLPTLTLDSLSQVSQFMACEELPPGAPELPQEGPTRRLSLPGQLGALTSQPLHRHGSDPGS
Outline: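 Thallium flux as potassium surrogate: FluxOR II dye loaded 1 h at room temperature into hERG-expressing U2OS cells, then stimulus buffer added after 10 min. Kinetic 480 nm excitation/540 nm emission read, 2 min.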

[5] = biological target: Cytochrome P450 3A4 (Homo sapiens) (UniProt P08684); assay: Cytochrome P450 Family 3 Subfamily A Member 4 (CYP3A4) small molecule antagonists: luciferase reporter qHTS assay (AID 1671201); note: nearly all actives have a fitted effect of over 50% in size
Sequence of Cytochrome P450 3A4 (Homo sapiens) (P08684 whole entry, looked up): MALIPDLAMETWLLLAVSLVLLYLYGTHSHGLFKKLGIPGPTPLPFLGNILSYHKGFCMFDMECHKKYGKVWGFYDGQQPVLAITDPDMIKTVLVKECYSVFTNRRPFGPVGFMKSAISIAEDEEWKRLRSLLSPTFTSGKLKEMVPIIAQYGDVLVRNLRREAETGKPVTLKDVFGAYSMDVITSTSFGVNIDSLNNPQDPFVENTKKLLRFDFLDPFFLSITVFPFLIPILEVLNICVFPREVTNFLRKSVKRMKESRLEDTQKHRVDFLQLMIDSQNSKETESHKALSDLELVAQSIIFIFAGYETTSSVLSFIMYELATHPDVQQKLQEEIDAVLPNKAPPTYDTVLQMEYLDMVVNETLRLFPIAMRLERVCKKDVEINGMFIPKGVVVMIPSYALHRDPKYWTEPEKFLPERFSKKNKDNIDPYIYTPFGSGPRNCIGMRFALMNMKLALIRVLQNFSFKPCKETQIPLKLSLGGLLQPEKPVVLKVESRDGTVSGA
Outline: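 Recombinant human CYP3A4 converts a proluciferin substrate to luciferin over 1 h at room temperature after NADPH regeneration solution is added (compound preincubated 10 min); detection reagent stops reaction, luminescence read 20 min later as relative units.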
Potency is the fitted concentration of half-maximal effect.

| Compound | Potency [1] | Potency [2] | Potency [3] | Potency [4] | Potency [5] |
| --- | --- | --- | --- | --- | --- |
| C/C=C/C(=O)N(CC)c1ccccc1C | 44.8 µM (active) and 17.4 µM (active) | 39.9 µM (active) | 31.7 µM (active) and inactive | inactive | inactive |
| C=C[C@H]1CN2CC[C@H]1C[C@H]2[C@H](O)c1ccnc2ccc(OC)cc12 | inactive |  |  |  |  |
| Cc1ccc(/C(=C\CN2CCCC2)c2ccccn2)cc1 | inactive | inactive | inactive | 18.3 µM (active) and 10.7 µM (active) | inactive |
| IC(I)I | 39.9 µM (active) and 89.4 µM (active) | 35.5 µM (active) and 63.3 µM (active) | 25.2 µM (active) | inactive |  |
| OC[C@@H](O)[C@@H](O[C@@H]1O[C@H](CO)[C@H](O)[C@H](O)[C@H]1O)[C@H](O)[C@@H](O)CO | inactive | inactive | 35.1 µM (active) and inactive | inactive | inactive |
| C=CC(=O)OCCCC | inactive | inactive | inactive | inactive | inactive |
| O=C1CCc2ccccc2O1 | 31.9 µM (active) and inactive | inactive | inactive | inactive | inactive |
| CC[C@]12CCCN3CCc4c(n(c5ccccc45)[C@@](O)(C(=O)OC)C1)[C@@H]32 | 71 µM (active) and inactive | inactive | inactive | 692 nM (active) and 1.69 µM (active) |  |
| Nc1ccc2c(O)cc(S(=O)(=O)O)cc2c1 | 79.8 µM (active) and 50.2 µM (active) | 71 µM (active) | inactive | inactive | inactive |
| Cc1ccc(S(=O)(=O)O)cc1C | inactive | inactive | inactive | inactive | inactive |
| Nc1ccc2c(c1)C(=O)c1ccccc1C2=O | 8.78 µM (active) and 35.6 µM (active) | 19.6 µM (active) and 22.4 µM (active) | 220 nM (active) and 252 nM (active) | inactive | 1.24 µM (active) and 1.78 µM (active) |
| Brc1nc2ccccc2s1 | 35.5 µM (active) and inactive | inactive | 31.6 µM (active) and 14.2 µM (active) | inactive | inactive |
| COc1ccc2nc(N)sc2c1 | 39.9 µM (active) and 71 µM (active) | 39.9 µM (active) | 22.5 µM (active) and 31.7 µM (active) | inactive |  |
| CCO[Si](CCCNC(N)=O)(OCC)OCC | inactive and 56.4 µM (active) | inactive | inactive | inactive | inactive |
| O=S1(=O)CCCO1 |  | inactive |  | inactive | inactive |
| C=C[C@H]1CN2CC[C@H]1C[C@@H]2[C@@H](O)c1ccnc2ccc(OC)cc12 |  |  | inactive |  |  |

| Compound | Potency [1] | Potency [2] | Potency [3] | Potency [4] | Potency [5] |
| --- | --- | --- | --- | --- | --- |
| C=C1C[C@H]2[C@@H]3C=C(C)C4=CC(=O)CC[C@]4(C)[C@H]3CC[C@]2(C)[C@@]1(OC(C)=O)C(C)=O |  | 22.9 µM (active) and 17.4 µM (active) | inactive | inactive | inactive |
| CC(=O)O[C@]1(C(C)=O)CC[C@H]2[C@@H]3C=C(C)C4=CC(=O)CC[C@]4(C)[C@H]3CC[C@@]21C |  | 7.96 µM (active) and 8.71 µM (active) | inactive | inactive | inactive |
| NCCS(=O)(=O)O |  |  |  | inactive |  |
| OCCNCCO |  |  |  | inactive | inactive |
| Cc1ccc(C(C)(C)C)c(O)c1 |  | 34.4 µM (active) and 71 µM (active) | 71 µM (active) | inactive | inactive |
| O=[Se](O)O |  | 7.11 µM (active) | inactive and 13.6 µM (active) | inactive | inactive |
| [O-]/[N+](=N\O)c1ccccc1 |  |  | 22.2 µM (active) and 25.2 µM (active) | inactive | inactive |
| C=C[Si](OCCOC)(OCCOC)OCCOC |  | inactive | inactive | inactive | 20.1 µM (active) and 31.7 µM (active) |
| C=CCNCC=C |  | inactive | inactive and 39.9 µM (active) | inactive | inactive |
| COC(=O)CC(=O)OC |  | inactive | inactive | inactive | inactive and 63.3 µM (active) |
| C[C@]12CC[C@@H]3c4ccc(O)cc4CC[C@H]3[C@@H]1CC[C@H]2O |  | 11.4 µM (active) and inactive |  |  | inactive |
| C=CC(C)(O)CCC=C(C)C (stereo not drawn) |  |  | inactive | inactive | inactive |
| Cc1cccc(Nc2ccccc2C(=O)O)c1C |  | 31.7 µM (active) and 30.9 µM (active) |  | inactive | inactive |
| CCCCCCCCCCC(CO)CCCCCCCC (stereo not drawn) |  | inactive | inactive | inactive | inactive |
| CNC[C@H](O)c1ccc(O)c(O)c1 |  |  |  | inactive |  |
| Nc1cc(Cl)c(N)c(Cl)c1 |  | 15.8 µM (active) and 39.9 µM (active) | 15.8 µM (active) and 35.6 µM (active) | inactive | 3.14 µM (active) and 17.8 µM (active) |

From PubChem BioAssay (Tox21)
